Where a name gives a salt, the structure may show the parent alone.
Experiments:
Conditions in all cases: incubation time: 27 h, anaerobic, 37 °C;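 for the amine columns active = adjusted P below 0.05 in both replicates with a change the same way and a mean fold change under 0.8 or over 1.25; inactive = the rest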
[1] = tested on: Clostridium sporogenes DSM 1664; assay: growth (OD595) fold change vs plate DMSO controls (fold change (ratio)); higher = more growth
How it was run: (§1)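 To obtain OD, 595 nm absorbance readings were blank-subtracted, corrected for compound background using 20 µM compound solutions in water, and multiplied by a calibration factor of 5. They came from 96-well mGAM cultures grown anaerobically for 27 h at 37 °C and shaken before reading. Growth is the fold change relative to the median of plate DMSO controls. Two biological replicates were averaged, and fold changes above 1.5 were set to NA.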

Escherichia coli IAI1 [2] = assay: as above
How it was run: as §1

[3] = tested on: Klebsiella aerogenes DSM 30053; assay: as above
How it was run: as §1

[4] = tested on: Ruminococcus gnavus DSM 108212; assay: as above
How it was run: as §1

[5] = tested on: Klebsiella aerogenes DSM 30053; assay: fold change of Histamine concentration vs plate DMSO controls (fold change (ratio)); higher = more amine produced, active = hit call of the paper (significant change in both replicates, either direction)
How it was run: (§2)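 Amines were quantified by LC–triple-quadrupole MS in dynamic MRM mode against external calibration curves, with drift correction within each batch. The samples were whole anaerobic mGAM cultures of four gut bacterial strains, grown for 27 h at 37 °C in 80 µL wells and extracted with cold acetonitrile/methanol with 0.1% formic acid, then centrifuged. Values are reported as fold change over DMSO controls on the same plate. The mean of 2 biological replicates is given.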

[6] = tested on: Clostridium sporogenes DSM 1664; assay: fold change of Tryptamine concentration vs plate DMSO controls (fold change (ratio)); higher = more amine produced, active = hit call of the paper (significant change in both replicates, either direction)
How it was run: as §2

[7] = tested on: Ruminococcus gnavus DSM 108212; assay: as above
How it was run: as §2

Escherichia coli IAI1 [8] = assay: fold change of Putrescine concentration vs plate DMSO controls (fold change (ratio)); higher = more amine produced, active = hit call of the paper (significant change in both replicates, either direction)
How it was run: as §2

[9] = tested on: Klebsiella aerogenes DSM 30053; assay: as above
How it was run: as §2

Escherichia coli IAI1 [10] = assay: fold change of Cadaverine concentration vs plate DMSO controls (fold change (ratio)); higher = more amine produced, active = hit call of the paper (significant change in both replicates, either direction)
How it was run: as §2

[11] = tested on: Klebsiella aerogenes DSM 30053; assay: as above
How it was run: as §2

[12] = tested on: Ruminococcus gnavus DSM 108212; assay: fold change of 2-Phenylethylamine concentration vs plate DMSO controls (fold change (ratio)); higher = more amine produced, active = hit call of the paper (significant change in both replicates, either direction)
How it was run: as §2

Row | Structure (SMILES) | growth [1] | growth (Escherichia coli IAI1 [2]) | growth [3] | growth [4] | fold change of Histamine concentration [5] | fold change of Tryptamine concentration [6] | fold change of Tryptamine concentration [7] | fold change of Putrescine concentration (Escherichia coli IAI1 [8]) | fold change of Putrescine concentration [9] | fold change of Cadaverine concentration (Escherichia coli IAI1 [10]) | fold change of Cadaverine concentration [11] | fold change of 2-Phenylethylamine concentration [12]
1 | OC[C@@H](O)[C@@H](O)CO [Erythritol] (50 µM) | 0.882 | 1.12 | 0.977 | 1.02 | 1.05 (inactive) | 1 (inactive) | 0.974 (inactive) | 1.03 (inactive) | 0.995 (inactive) | 1.05 (inactive) | 0.993 (inactive) | 0.945 (inactive)
2 | Cc1cc2c(s1)Nc1ccccc1N=C2N1CCN(C)CC1 [Olanzapine] (20 µM) | 1.16 | 1.13 | 1.04 | 1.19 | 0.961 (inactive) | 0.966 (inactive) | 0.922 (inactive) | 1.04 (inactive) | 0.988 (inactive) | 0.945 (inactive) | 0.999 (inactive) | 0.944 (inactive)
3 | CNCCC=C1c2ccccc2C=Cc2ccccc21 [Norcyclobenzaprine] (20 µM) | 1.1 | 1.02 | 1.01 | 1.09 | 0.997 (inactive) | 0.985 (inactive) | 0.939 (inactive) | 1 (inactive) | 0.993 (inactive) | 1.02 (inactive) | 0.994 (inactive) | 0.935 (inactive)
4 | Cc1c(C(=O)NN2CCCCC2)nn(-c2ccc(Cl)cc2Cl)c1-c1ccc(Cl)cc1 [Rimonabant] (20 µM) | 0.981 | 0.979 | 1 | 1.04 | 1.03 (inactive) | 0.906 (inactive) | 0.897 (inactive) | 1.01 (inactive) | 1.02 (inactive) | 1.04 (inactive) | 0.998 (inactive) | 0.841 (inactive)
5 | CCN1CCN(Cc2ccc(Nc3ncc(F)c(-c4cc(F)c5nc(C)n(C(C)C)c5c4)n3)nc2)CC1 [Abemaciclib] (20 µM) | 0.975 | 1 | 1.04 | 1.19 | 1.02 (inactive) | 1 (inactive) | 1 (inactive) | 0.983 (inactive) | 1.01 (inactive) | 1.03 (inactive) | 0.993 (inactive) | 1.02 (inactive)
6 | CN(C)CCCN1c2ccccc2[S+]([O-])c2ccc(Cl)cc21 (stereo not drawn) [Chlorpromazine Sulfoxide] (20 µM) | 0.948 | 0.996 | 0.985 | 1.03 | 1.04 (inactive) | 1.06 (inactive) | 1.04 (inactive) | 0.993 (inactive) | 0.996 (inactive) | 1.01 (inactive) | 0.977 (inactive) | 1.1 (inactive)
7 | CN(C)CC/C=C1/c2ccccc2Sc2ccc(Cl)cc21 [Chlorprothixene hydrochloride] (20 µM) | 1.03 | 0.991 | 1.01 | 0.904 | 0.956 (inactive) | 0.997 (inactive) | 0.87 (inactive) | 0.959 (inactive) | 0.996 (inactive) | 1.03 (inactive) | 1.02 (inactive) | 0.942 (inactive)
8 | COc1ccc2c(c1)C(=O)N(CCc1ccc(S(=O)(=O)NC(=O)NC3CCCCC3)cc1)C(=O)C2(C)C [Gliquidone] (20 µM) | 0.999 | 1.05 | 0.984 | 0.999 | 1.04 (inactive) | 0.929 (inactive) | 0.956 (inactive) | 1.04 (inactive) | 1 (inactive) | 1.04 (inactive) | 0.988 (inactive) | 0.942 (inactive)
9 | CCN[C@H]1C[C@H](C)S(=O)(=O)c2sc(S(N)(=O)=O)cc21 [Dorzolamide hydrochloride] (20 µM) | 1.23 | 1.05 | 1.02 | 1.15 | 0.991 (inactive) | 0.996 (inactive) | 0.977 (inactive) | 1.06 (inactive) | 0.977 (inactive) | 0.965 (inactive) | 0.993 (inactive) | 0.992 (inactive)
10 | C[C@H](O)C(=O)Nc1c(I)c(C(=O)NC(CO)CO)c(I)c(C(=O)NC(CO)CO)c1I [Iopamidol] (20 µM) | 1.2 | 1.02 | 1.05 | 1.25 | 1.04 (inactive) | 1.03 (inactive) | 1.07 (inactive) | 0.979 (inactive) | 0.995 (inactive) | 0.999 (inactive) | 1.01 (inactive) | 1.05 (inactive)
11 | CC(=O)N(CC(O)CN(C(C)=O)c1c(I)c(C(=O)NCC(O)CO)c(I)c(C(=O)NCC(O)CO)c1I)c1c(I)c(C(=O)NCC(O)CO)c(I)c(C(=O)NCC(O)CO)c1I (stereo not drawn) [Iodixanol] (20 µM) | 0.85 | 0.989 | 1.03 | 1.01 | 0.962 (inactive) | 1.02 (inactive) | 0.886 (inactive) | 1.04 (inactive) | 1 (inactive) | 0.988 (inactive) | 0.991 (inactive) | 0.815 (inactive)
12 | CC[N+](CC)(CC)CCC(O)(c1ccccc1)C1CCCCC1 (stereo not drawn) [Tridihexethyl chloride] (20 µM) | 0.911 | 1 | 1.01 | 1.16 | 0.955 (inactive) | 1.17 (inactive) | 1.06 (inactive) | 0.812 (inactive) | 0.975 (inactive) | 0.857 (inactive) | 1.02 (inactive) | 1.03 (inactive)
13 | CC(C)NCC(O)c1ccc(NS(C)(=O)=O)cc1 (stereo not drawn) [Sotalol hydrochloride] (20 µM) | 0.907 | 0.97 | 1.2 | 1.01 | 0.907 (inactive) | 1.03 (inactive) | 1.18 (inactive) | 0.935 (inactive) | 1.06 (inactive) | 1.08 (inactive) | 1.12 (inactive) | 1.36 (inactive)
14 | O=P(O)(O)C(O)(Cc1cccnc1)P(=O)(O)O [Risedronic acid monohydrate] (20 µM) | 1.08 | 1.12 | 1 | 0.913 | 1.05 (inactive) | 1.04 (inactive) | 1.04 (inactive) | 1.2 (inactive) | 1.02 (inactive) | 0.97 (inactive) | 1.01 (inactive) | 1.07 (inactive)
15 | CC(NCCC(c1ccccc1)c1ccccc1)c1ccccc1 (stereo not drawn) [Fendiline hydrochloride] (20 µM) | 0.961 | 0.952 | 0.98 | 1.09 | 1.06 (inactive) | 0.941 (inactive) | 0.888 (inactive) | 1.18 (inactive) | 1.03 (inactive) | 0.196 (active) | 0.998 (inactive) | 0.98 (inactive)
16 | Cn1cc(C(=O)Nc2ccc(F)cc2-c2ccc(Cl)c(Cl)c2)c(C(F)F)n1 (20 µM) | 1.12 | 1 | 0.972 | 1.21 | 1.06 (inactive) | 1.01 (inactive) | 0.907 (inactive) | 1.01 (inactive) | 1.01 (inactive) | 0.998 (inactive) | 0.986 (inactive) | 0.931 (inactive)
17 | CC[C@H]1OC(=O)[C@H](C)[C@@H](O[C@H]2C[C@@](C)(OC)[C@@H](O)[C@H](C)O2)[C@H](C)[C@@H](O[C@@H]2O[C@H](C)C[C@H](N(C)C)[C@H]2O)[C@](C)(OC)C[C@@H](C)C(=O)[C@H](C)[C@@H](O)[C@]1(C)O [Clarithromycin] (20 µM) | 0 | 0.665 | 0.941 | 0.257 | 0.636 (inactive) | 0.0515 (active) | 0.11 (active) | 0.434 (inactive) | 0.888 (inactive) | 0.944 (inactive) | 1.03 (inactive) | 0.118 (active)
18 | CN1[C@@H]2CC[C@H]1C[C@@H](OC(=O)c1c[nH]c3ccccc13)C2 [Tropisetron hydrochloride] (20 µM) | 1.14 | 1 | 1.14 | 1.08 | 0.94 (inactive) | 1.01 (inactive) | 1.02 (inactive) | 0.982 (inactive) | 0.952 (inactive) | 0.994 (inactive) | 1.01 (inactive) | 0.957 (inactive)
19 | Nc1ccc(S(=O)(=O)Nc2ccc(Cl)nn2)cc1 [Sulfachloropyridazine] (20 µM) | 1.03 | 0.966 | 1.05 | 0.974 | 0.939 (inactive) | 1.01 (inactive) | 1.04 (inactive) | 0.964 (inactive) | 0.976 (inactive) | 0.962 (inactive) | 1.01 (inactive) | 1.14 (inactive)
20 | COc1ccc2cc([C@@H](C)C(=O)O)ccc2c1 [(R) Naproxen sodium salt] (20 µM) | 0.979 | 1.08 | 1.07 | 0.811 | 1.03 (inactive) | 1.07 (inactive) | 1.05 (inactive) | 0.951 (inactive) | 0.974 (inactive) | 0.956 (inactive) | 1 (inactive) | 1.11 (inactive)
21 | CCOC(=O)NNc1nncc2ccccc12 [Todralazine hydrochloride] (20 µM) | 0.521 | 1.14 | 1.04 | 1 | 0.967 (inactive) | 0.506 (inactive) | 0.955 (inactive) | 1.02 (inactive) | 0.984 (inactive) | 1.04 (inactive) | 1.01 (inactive) | 1.03 (inactive)
22 | CC(C)NC[C@H](O)COc1ccc(CC(N)=O)cc1 [(S,-) Atenolol] (20 µM) | 0 | 0.913 | 1.01 | 0.825 | 1.04 (inactive) | 0.0316 (active) | 0.944 (inactive) | 0.847 (inactive) | 1.03 (inactive) | 0.954 (inactive) | 1.02 (inactive) | 0.909 (inactive)
23 | CCC(=O)O[C@@H](O[P@](=O)(CCCCc1ccccc1)CC(=O)N1C[C@H](C2CCCCC2)C[C@H]1C(=O)O)C(C)C [Fosinopril] (20 µM) | 1.01 | 1.09 | 1.05 | 1.08 | 1.06 (inactive) | 0.979 (inactive) | 1.05 (inactive) | 1.3 (inactive) | 1.01 (inactive) | 0.939 (inactive) | 1 (inactive) | 1.08 (inactive)
24 | CC(=O)N[C@@H](CS)C(=O)O [Acetylcysteine] (20 µM) | 0.935 | 1.07 | 0.967 | 0.985 | 1.14 (inactive) | 1.07 (inactive) | 0.993 (inactive) | 1.03 (inactive) | 1.02 (inactive) | 1.02 (inactive) | 0.987 (inactive) | 1 (inactive)

Reference: the supplement of paper PMC12494721
